PubChem BioAssay (NCATS)
Inconclusive results are not listed. Entries that show only a call come without a potency. The source made the active and inactive calls. Calls come from the whole dose curve; as a rule, active = well fitted inhibition curve with a large enough effect; inconclusive = small, poorly fitted or top-dose-only effect, or effect the other way; inactive = flat fitted curve, though single readings scatter.
Potency is the fitted concentration of half-maximal effect.

Test: qHTS for Inhibitors of Plasmodium falciparum (GB4) proliferation (AID 504315); note: nearly all actives have a fitted effect of over 50% in size
Conditions: P. falciparum GB4 in erythrocytes, SYBR Green DNA, 72 h; series mostly up to 6.7 µM
Excerpt: Plasmodium falciparum is a virulent malarial parasite that kills 1-2 million people worldwide each year. Malaria not only inflicts tremendous suffering and morbidity on the human population, but has dramatically influenced the course of civilization with profound sociological and economic implications (Shah, S. 2010). Transmitted by mosquitoes, the sporozoite form of the parasite enters the blood stream to infect hepatocytes, where they become merozoites that infect red blood cells (erythrocytes). Within erythrocytes, merozoites begin a […] cycle of growth and division, after which the parasite is released to infect new red blood cells. Gametocytes, which form within erythrocytes as well, circulate in the bloodstream and are ingested by the mosquito, thereby completing the life cycle (see CDC website). To profile malarial lines for differential chemical responses and to identify inhibitors of malarial growth, an assay that measures P. falciparum growth and replication within erythrocytes was employed. This assay uses a DNA binding fluorescent dye (SYBR Green) to detect parasite DNA following cell lysis. Because mature erythrocytes lack DNA, only Plasmodium-derived DNA is detected. The P. falciparum line cp250, derived from a malarial isolate from Cambodia, (Mu, J., et al. 2010) was added to the panel of lines, Dd2, HB3, 7G8 and GB4 in this study. Laboratory of Assay Development and Screening Technology [ADST] and NIH Chemical Genomics Center [NCGC] Boston University, Chemistry Department, Center for Chemical Methodology and Library Development [CMLD-BU] NIH National Institute of Allergy and Infectious Diseases [NIAID]
ADST Assay Protocol Summary: The 1536-well SYBR Green viability assay was based on the method of Bennett et al (2004) and described previously in 1536-well format (Yuan J., et al. 2009). For screening 3 ul culture medium was dispensed into 1536 well black clear bottom plates (Aurora Biotechnologies) using a Multidrop Combi (Thermo Fisher Scientific Inc.), 23 nL compounds in DMSO were added by a pin transfer (Cleveland, P.H. and Koutz, P.J, 2005) using a pin tool-based delivery system (Kalypsys), and 5 ul of erythrocytes infected with P. falciparum one of five lines (cp250, Dd2, HB3, 7G8 or GB4, 0.3% parasitemia, 2.5% hematocrit final concentration) were added. The plates were incubated at 37C in a humidified incubator in 5% CO2 for 72 h, and 2 ul lysis buffer (20 mM Tris HCl, 10 mM EDTA, 0.16% saponin, 1.6% triton X, 10X SYBR Green I (supplied as 10,000X final concentration by Invitrogen) was added to each well. The plates were mixed for 25 sec with gentle shaking and incubated overnight at room temperature in the dark. The following morning, fluorescence intensity at 485(14) nm excitation and 535(25) nm emission wavelengths was measured on an EnVision (Perkin Elmer) plate reader. Plate reads were normalized relative to the control inhibitor (0.29 uM artemisinin) and vehicle (DMSO) wells present on each plate and then corrected by an algorithm using vehicle-only control plates at the beginning and end of the compound plate stack. References Shah, S. (2010). The Fever: how malaria has ruled humankind for 500,000 years. New York, Sarah Crichton Books. CDC web site, http://www.cdc.gov/malaria/about/biology/index.html Mu, J., Myers, R.A., Jiang, H., Liu, S., Ricklefs, S., Waisberg, M., Chotivanich, K., Wilairatana, P., Krudsood, S., White, N.J., et Plasmodium falciparum genome-wide scans for positive selection, recombination hot spots and resistance to antimalarial drugs Nature Genetics 2010, 42, pp 268-271 Bennett TN, Paguio, M., Gligorijevic, B., Seudieu, C., Kosar, A. D., Davidson, E., and Roepe, P. D. Novel, rapid, and inexpensive cell-based quantification of antimalarial drug efficacy Antimicrobial Agents Chemother. 2004, 48(5): pp 1807-10 Yuan J, Johnson RL, Huang RL, Wichterman J, Jiang HY, Hayton K, Fidock DA, Wellems TE, Inglese J, Austin CP, Su XZ. […]
In the case of `C[C@@H]1CC[C@H]2C(=O)N(Cc3ccccc3)C[C@H](O)CN2[C@H]1c1ccc(Br)cc1`, the Potency is reported as “inactive”. For `COc1cc2c(cc1OC)[C@@H]1O[C@](CCCCN3C(=O)c4ccccc4C3=O)(C2)Oc2cc(C)n(-c3ccccc3)c(=O)c21`, the Potency was 1.35 µM (active). For `CCOC(=O)CN1C(=O)N[C@@H](c2ccccc2)[C@@H](C(=O)OC)[C@H]1C`, the Potency was “inactive”. With `C=CCN1C=C2C(=O)C(C)(OC(=O)c3cnc4ccccc4n3)C(=O)C=C2C=C1/C=C/COC` (stereo not given) the Potency was “inactive”. With `C=C(C(C)=O)C(O)c1cccs1` (stereo not given) the Potency was “inactive”. In the case of `COC(=O)C1=C(C(=O)OC)[C@@H]2N(C)c3ccccc3[C@@]23C[C@@H](C(=O)OC)N(S(=O)(=O)c2cccs2)C3=N1`, the Potency is reported as “inactive”. With `COC/C=C/C1=CC2=CC(=O)C(C)(OC(=O)c3cnc4ccccc4n3)C(=O)C2=CN1Cc1ccc2c(c1)OCO2` (stereo not given) the Potency was “inactive”. With `COC(=O)C1=C(C(=O)OC)[C@@H]2N(C)c3ccccc3[C@@]23C[C@@H](C(=O)OC)N(S(=O)(=O)c2ccc(OC)cc2)C3=N1` the Potency was “inactive”. For `COc1ccc(CN2C=C3C(=O)C(C)(OC(=O)CCc4ccccc4)C(=O)C=C3C=C2c2ccc(C#N)cc2)cc1` (stereo not given), the Potency was “inactive”. For `COC/C=C/C1=CC2=CC(=O)C(C)(OC(=O)c3cnc4ccccc4n3)C(=O)C2=CN1c1ccc(OC)cc1` (stereo not given), the Potency was “inactive”. In the case of `CCN1C(=O)N[C@@H](c2cccc(C(F)(F)F)c2)C(C(=O)OC)=C1C`, the Potency is reported as “inactive”. With `COC(=O)CCC(=O)OC1(C)C(=O)C=C2C=C(C3CC3)N(C3CCCCC3)C=C2C1=O` (stereo not given) the Potency was “inactive”. In the case of `COC(=O)C1=C(C)N(CCc2cc(OC)c(OC)c(OC)c2)C(=O)N[C@H]1c1ccccc1`, the Potency is reported as “inactive”. In the case of `COC(=O)[C@H]1[C@@H](C)N(Cc2ccccc2)C(=O)N[C@H]1c1cccc(C(F)(F)F)c1`, the Potency is reported as “inactive”. For `C[C@H]1Cc2c(COc3ccccc3)nc3c(c2CO1)CN(S(=O)(=O)c1ccc(Cl)c2nonc12)CC3`, the Potency was “inactive”. In the case of `CCN1C(=O)N[C@@H](c2cccs2)C(C(=O)OC)=C1C`, the Potency is reported as “inactive”. For `COC(=O)C1=C(C(=O)OC)[C@@H]2N(C)c3ccc(OC)cc3[C@@]23C[C@@H](C(=O)OC)N(S(=O)(=O)c2c(C)noc2C)C3=N1`, the Potency was “inactive”. For `COC/C=C/C1=CC2=CC(=O)C(C)(OC(=O)c3cnc4ccccc4n3)C(=O)C2=CN1Cc1ccco1` (stereo not given), the Potency was “inactive”. With `COC(=O)CCC(=O)OC1(C)C(=O)C=C2C=C(C3CC3)N(C(CO)CO)C=C2C1=O` (stereo not given) the Potency was “inactive”. In the case of `C=CCN1C=C2C(=O)C(C)(OC(=O)CCc3ccccc3)C(=O)C=C2C=C1c1ccc(C#N)cc1` (stereo not given), the Potency is reported as “inactive”. With `COC/C=C/C1=CC2=CC(=O)C(C)(OC(=O)c3cnc4ccccc4n3)C(=O)C2=CN1CCCCO` (stereo not given) the Potency was “inactive”. For `CCCCC1=CC2=CC(=O)C(C)(OC(=O)CC)C(=O)C2=CN1CCc1c[nH]c2ccccc12` (stereo not given), the Potency was “inactive”. In the case of `COC(=O)CCC(=O)OC1(C)C(=O)C=C2C=C(C3CC3)N(c3ccccc3)C=C2C1=O` (stereo not given), the Potency is reported as “inactive”. In the case of `C[C@@H]1CC[C@H]2C(=O)N(Cc3cccc([N+](=O)[O-])c3)C[C@H](O)CN2[C@@H]1c1ccc(Br)cc1`, the Potency is reported as “inactive”. For `CCCCC1=CC2=C(c3ccco3)C(=O)C(C)(OC(=O)c3ccc(OC)cc3)C(=O)C2=CN1C1CCCC1` (stereo not given), the Potency was “inactive”. With `CCCCC1=CC2=CC(=O)C(C)(OC(=O)CC)C(=O)C2=CN1CCc1ccc(Br)cc1` (stereo not given) the Potency was “inactive”. In the case of `COC(=O)CCC(=O)OC1(C)C(=O)C=C2C=C(C3CC3)N(c3ccc(OC)cc3)C=C2C1=O` (stereo not given), the Potency is reported as “inactive”. For `CC1(OC(=O)CCc2ccccc2)C(=O)C=C2C=C(c3ccc(C#N)cc3)N(Cc3ccco3)C=C2C1=O` (stereo not given), the Potency was “inactive”. For `CCCCC1=CC2=C(c3ccco3)C(=O)C(C)(OC(=O)c3ccc(OC)cc3)C(=O)C2=CN1CCc1c[nH]c2ccccc12` (stereo not given), the Potency was “inactive”. With `CCCNC(=O)N1C2=NC(C(=O)OC)=C(C(=O)OC)[C@@H]3N(C)c4ccccc4[C@]23C[C@H]1C(=O)OC` the Potency was “inactive”. For `COC(=O)C1=C(C(=O)OC)[C@@H]2N(C)c3ccccc3[C@@]23C[C@@H](CO)N(C(=O)c2cc(C)oc2C)C3=N1`, the Potency was “inactive”. With `CCOC(=O)OC[C@H]1O[C@H](c2ccccc2)C=C[C@H]1OC(=O)OCC` the Potency was “inactive”. With `COC(=O)[C@H]1[C@H](CCc2ccccc2)NC(=O)N(Cc2ccccc2)[C@@H]1C` the Potency was “inactive”. For `CCOC(=O)N1C2=NC(C(=O)OC)=C(C(=O)OC)[C@@H]3N(C)c4ccc(OC)cc4[C@]23C[C@H]1C(=O)OC`, the Potency was “inactive”. In the case of `CC1COc2ccccc2C1=O` (stereo not given), the Potency is reported as 1.9 µM (active). With `CCN1C(=O)N[C@@H](c2cccc(F)c2)C(C(C)=O)=C1C` the Potency was “inactive”. For `COC(=O)CCCC1=CC2=CC(=O)C(C)(OC(=O)c3cccs3)C(=O)C2=CN1Cc1ccccc1` (stereo not given), the Potency was “inactive”. With `COC/C=C/C1=CC2=CC(=O)C(C)(OC(=O)c3cnc4ccccc4n3)C(=O)C2=CN1C1CCCC1` (stereo not given) the Potency was “inactive”. With `COC(=O)[C@]1(C)C=C[C@@H](C)[C@H](c2ccccc2Br)N1C(=O)C(F)(F)F` the Potency was “inactive”. For `Cc1cc2c(c(=O)n1-c1ccccc1)[C@H]1O[C@](c3ccsc3)(Cc3cc(C#N)ccc31)O2`, the Potency was “inactive”.
